The campaign covered roughly 39,000 compounds. About 3,300 (8.5%) were called active. Many of the other results were omitted from the sample, so actives are more common in it than they were.

From the antibiotic and cytotoxicity screens of Wong et al. (2023) come the findings set out here.

The subject of the assay is HepG2. Description: cytotoxicity call (relative viability < 0.9). The conditions noted are these: 10 µM.
For `C[C@H]1CN([C@@H](C)CO)S(=O)(=O)c2ccc(C#Cc3ccccc3)cc2O[C@@H]1CN(C)C(=O)CN(C)C`, the cytotoxicity call is “inactive”.

As to `COc1ccc(NC(=O)Nc2cccc3c2O[C@@H](CN(C)Cc2ccc(Oc4ccccc4)cc2)[C@@H](C)CN([C@H](C)CO)C3=O)cc1`, the cytotoxicity call is “active”.

With `COc1ccc(NC(=O)N(C)C[C@H]2Oc3c(NC(=O)Nc4ccc(C(F)(F)F)cc4)cccc3C(=O)N([C@@H](C)CO)C[C@H]2C)cc1`, the cytotoxicity call was “active”.

On to `CN(C)Cc1cn(CC[C@H]2CC[C@@H](NC(=O)Cc3cccnc3)[C@@H](CO)O2)nn1`, for which the cytotoxicity call was “inactive”.

`CCC(=O)OC1(C(=O)CCl)C(C)CC2C3CCC4=CC(=O)C=CC4(C)C3(F)C(O)CC21C` (stereo not drawn): the cytotoxicity call is “inactive”.

With `C[C@@H]1CN([C@@H](C)CO)C(=O)c2c(c3ccccc3n2C)-c2ccccc2CO[C@@H]1CN(C)S(=O)(=O)c1ccc(C(F)(F)F)cc1`, the cytotoxicity call was “inactive”.

Take `COc1c(OC)c2occc2c2oc(=O)ccc12`: the cytotoxicity call is “inactive”.

In the case of `ON/C=N\c1nonc1-c1cccnc1`, the cytotoxicity call was “inactive”.

`C[C@H]1CCCCO[C@H](CN(C)Cc2ccc(Cl)c(Cl)c2)[C@@H](C)CN([C@@H](C)CO)C(=O)c2cc(NS(=O)(=O)c3ccccc3)ccc2O1`: the cytotoxicity call was “active”.

For the compound `COCC(=O)N1C[C@@H](C)[C@H](OC)CN(C)C(=O)c2ccc(NC(=O)c3ccc(OC)cc3)cc2OC[C@@H]1C`, the cytotoxicity call was “inactive”.

For the compound `CCCNC(=O)N1C[C@@H](C)[C@@H](OC)CN(C)C(=O)c2cc(NS(=O)(=O)CC(F)(F)F)ccc2OC[C@H]1C`, the cytotoxicity call was “inactive”.

Take `C[C@@H]1CCCCO[C@@H](CN(C)Cc2ccc(Cl)c(Cl)c2)[C@H](C)CN([C@H](C)CO)C(=O)c2cc(NS(=O)(=O)c3ccccc3)ccc2O1`: the cytotoxicity call was “active”.

As for `CC(C)NC(=O)Nc1ccc2c(c1)C(=O)N([C@@H](C)CO)C[C@@H](C)[C@@H](CN(C)C(=O)Nc1ccc(C(F)(F)F)cc1)OCCCC[C@H](C)O2`, the cytotoxicity call is “inactive”.

Regarding `CC(C)NC(=O)Nc1ccc2c(c1)C(=O)N([C@H](C)CO)C[C@H](C)[C@H](CN(C)Cc1ccc(C(=O)Nc3ccccc3N)cc1)OCCCC[C@@H](C)O2`, the cytotoxicity call is “inactive”.

As to `C[C@H](CO)N1C[C@H](C)[C@@H](CN(C)C(=O)C2CC2)OCc2cn(nn2)CCCC1=O`, the cytotoxicity call is “inactive”.

With `C[C@@H]1CCCCO[C@H](CN(C)C(=O)Nc2ccc(F)cc2)[C@H](C)CN([C@@H](C)CO)C(=O)c2cc(NC(=O)Nc3cccc4ccccc34)ccc2O1`, the cytotoxicity call was “inactive”.

For the compound `Cc1cc(C(C)(C)C)c(O)c(C(C)(C)C)c1`, the cytotoxicity call is “active”.

Regarding `C[C@H](CO)N1C[C@H](C)[C@@H](CN(C)C(=O)NC2CCCCC2)Oc2ccc(NC(=O)Nc3cccc4ccccc34)cc2CC1=O`, the cytotoxicity call is “inactive”.

Take `NC(=O)c1ncn([C@H]2O[C@@H](COP(=O)(O)O)[C@@H](O)[C@@H]2O)c1N`: the cytotoxicity call was “inactive”.

Consider `CO[C@H]1O[C@H](CO)[C@@H](OC(=O)Nc2ccc3c(c2)OCO3)[C@H](OC(=O)Nc2ccc3c(c2)OCO3)[C@@H]1OC(=O)Nc1ccc2c(c1)OCO2`, for which the cytotoxicity call is “active”.

As for `CNCc1cc(C)nn1C`, the cytotoxicity call is “inactive”.

As for `CCS(=O)(=O)Nc1ccc2c(c1)C(=O)N(C)[C@@H]1CC[C@H](CC(=O)NCc3ccccc3F)O[C@@H]1CO2`, the cytotoxicity call was “inactive”.

Regarding `CO[C@H]1CN(C)C(=O)c2cc(NC(=O)Nc3ccccc3F)ccc2OC[C@@H](C)N(Cc2ccccc2C(=O)O)C[C@H]1C`, the cytotoxicity call is “inactive”.

`O=C(C[C@H]1CC[C@@H]2[C@H](COC[C@@H](O)CN2S(=O)(=O)c2ccccc2F)O1)NCc1ccccc1Cl`: the cytotoxicity call is “inactive”.

Turning to `C[C@@H]1CCCCO[C@@H](CN(C)C(=O)Nc2ccc(F)cc2)[C@@H](C)CN([C@H](C)CO)C(=O)c2cc(NS(=O)(=O)c3ccc(Cl)cc3)ccc2O1`, the cytotoxicity call was “inactive”.

With `C[C@@H]1CCCCO[C@H](CN(C)C(=O)NC2CCCCC2)[C@@H](C)CN([C@@H](C)CO)C(=O)c2cc(NS(=O)(=O)c3cccs3)ccc2O1`, the cytotoxicity call was “inactive”.

`C[C@H]1CN([C@@H](C)CO)C(=O)c2cc(NC(=O)Cc3cn(C)c4ccccc34)ccc2O[C@H]1CN(C)Cc1ccc(-c2ccccc2)cc1`: the cytotoxicity call is “inactive”.

Take `CC(C)(C)S(=O)N1Cc2cc(C(=O)NCc3ccc4c(c3)OCO4)nc(-c3cccc(-c4cccc(F)c4)c3)c2[C@H]1CCO` (stereo partly drawn): the cytotoxicity call is “active”.

On to `C[C@@H]1CN([C@@H](C)CO)C(=O)c2cccc(NC(=O)CCCCCC(=O)Nc3ccccc3N)c2O[C@H]1CN(C)C(=O)Nc1cccc2ccccc12`, for which the cytotoxicity call is “inactive”.

On to `C[C@@H]1CN([C@@H](C)CO)S(=O)(=O)c2ccc(-c3ccc(C(=O)N(C)C)cc3)cc2O[C@@H]1CN(C)C(=O)C1CCOCC1`, for which the cytotoxicity call was “inactive”.

As for `COc1ccc(S(=O)(=O)N(C)C[C@@H]2OCCCC[C@H](C)Oc3ccc(NC(=O)Nc4ccc(C(F)(F)F)cc4)cc3C(=O)N([C@@H](C)CO)C[C@H]2C)cc1`, the cytotoxicity call is “inactive”.

`NC[C@H]1OB(O)c2c(OCCCO)cccc21`: the cytotoxicity call was “inactive”.

As for `O=C1c2ccccc2C(=O)C1c1ccc(Cl)cc1`, the cytotoxicity call is “inactive”.

`COc1ccc(NC(=O)N(C)C[C@H]2Oc3c(NC(=O)c4cnccn4)cccc3C(=O)N([C@H](C)CO)C[C@@H]2C)cc1`: the cytotoxicity call is “inactive”.

Consider `C[C@@H]1CN([C@H](C)CO)S(=O)(=O)c2ccc(C#CCC3CCCC3)cc2O[C@H]1CN(C)C(=O)CN(C)C`, for which the cytotoxicity call is “inactive”.

For `C[C@@H]1CN([C@@H](C)CO)C(=O)c2cc(NC(=O)Nc3ccc4c(c3)OCO4)ccc2O[C@@H](C)CCCCO[C@@H]1CN(C)CC1CCCCC1`, the cytotoxicity call is “inactive”.

Regarding `CCOC(=O)C1=C(C)N[C@@]2(O)C[C@@H]1[C@H]1CO[C@@H]2O1`, the cytotoxicity call is “inactive”.

Take `Cc1ccccc1-c1ccc2c(c1)O[C@H](CN(C)C(=O)Nc1ccc(C(F)(F)F)cc1)[C@H](C)CN([C@H](C)CO)S2(=O)=O`: the cytotoxicity call is “inactive”.

Regarding `O=C(C[C@@H]1CC[C@H]2[C@@H](COC[C@@H](O)CN2Cc2cc(F)ccc2F)O1)N[C@@H]1CCN(Cc2ccccc2)C1`, the cytotoxicity call was “inactive”.

`Cc1noc(C)c1NC(=O)Nc1ccc2c(c1)CC(=O)N([C@@H](C)CO)C[C@H](C)[C@@H](CN(C)C(=O)Nc1cccc3ccccc13)O2`: the cytotoxicity call was “inactive”.

With `Cc1ccc(S(=O)(=O)N(C)C[C@H]2OCCCC[C@H](C)Oc3ccc(NC(=O)Nc4cccc5ccccc45)cc3C(=O)N([C@H](C)CO)C[C@@H]2C)cc1`, the cytotoxicity call is “inactive”.

On to `Cc1noc(C)c1S(=O)(=O)N(C)C[C@@H]1OCCCC[C@H](C)Oc2ccc(NC(=O)Nc3ccccc3)cc2C(=O)N([C@H](C)CO)C[C@H]1C`, for which the cytotoxicity call is “active”.

As for `C[C@@H]1CN([C@H](C)CO)S(=O)(=O)c2ccc(C#CCN(C)C)cc2O[C@H]1CN(C)C(=O)Nc1ccccc1F`, the cytotoxicity call was “inactive”.

`C[C@H]1CN([C@@H](C)CO)C(=O)Cc2cc(NC(=O)Nc3ccc4c(c3)OCO4)ccc2O[C@H]1CN(C)Cc1ccc(Cl)c(Cl)c1`: the cytotoxicity call was “active”.

Regarding `COc1ccc2c3c([nH]c2c1)[C@@H](CO)N(C[C@]13CCN(CC1)CC1CCCC1)C(=O)Nc1cccc(c1)F`, the cytotoxicity call is “active”.

`C[C@H](CO)N1C[C@H](C)[C@@H](CN(C)C(=O)Nc2cccc3ccccc23)OCCCC[C@H](C)Oc2ccc(NC(=O)c3ccccc3)cc2C1=O`: the cytotoxicity call was “inactive”.

As for `C[C@@H]1CN([C@@H](C)CO)C(=O)c2cccc(NC(=O)Nc3ccc(C(F)(F)F)cc3)c2O[C@@H]1CN(C)C(=O)Nc1cccc2ccccc12`, the cytotoxicity call was “active”.

Turning to `Cc1noc(C)c1NC(=O)N(C)C[C@@H]1Oc2ccc(NC(=O)Cn3cnnn3)cc2C(=O)N([C@H](C)CO)C[C@@H]1C`, the cytotoxicity call was “inactive”.

For `COc1ccc(NC(=O)Nc2ccc3c(c2)C(=O)N([C@@H](C)CO)C[C@H](C)[C@@H](CN(C)C(=O)Nc2c(C)noc2C)OCCCC[C@H](C)O3)cc1`, the cytotoxicity call was “inactive”.

Take `C[C@H]1CN([C@@H](C)CO)C(=O)c2cc(NS(=O)(=O)c3cn(C)cn3)ccc2O[C@H]1CN(C)C(=O)Nc1ccc(F)cc1`: the cytotoxicity call was “inactive”.

`C[n+]1ccn(C[C@@]2(C)[C@H](C(=O)O)N3C(=O)C[C@H]3S2(=O)=O)n1`: the cytotoxicity call is “inactive”.

For the compound `C[C@H](CO)N1C[C@H](C)[C@@H](CN(C)Cc2ccc(C(=O)Nc3ccccc3N)cc2)Oc2c(NC(=O)c3ccc(-c4nccs4)cc3)cccc2C1=O`, the cytotoxicity call was “inactive”.

As for `C[C@H](CO)N1C[C@H](C)[C@@H](CN(C)C(=O)Nc2ccccc2)Oc2c(NS(=O)(=O)c3cn(C)cn3)cccc2C1=O`, the cytotoxicity call is “inactive”.

As for `COc1ccccc1S(=O)(=O)N[C@@H]1CC[C@@H](CCNC(=O)C2CC2)O[C@H]1CO`, the cytotoxicity call was “inactive”.

Take `C[C@@H]1CCCCO[C@@H](CN(C)C(=O)Nc2cccc3ccccc23)[C@@H](C)CN([C@H](C)CO)C(=O)c2cc(NC(=O)c3ccccc3)ccc2O1`: the cytotoxicity call is “inactive”.

For `C[C@@H]1CCCCO[C@H](CN(C)C(=O)NC2CCCCC2)[C@H](C)CN([C@H](C)CO)C(=O)c2cc(NC(=O)Nc3ccc(F)cc3)ccc2O1`, the cytotoxicity call is “active”.

On to `COc1ccc(S(=O)(=O)Nc2ccc3c(c2)C(=O)N([C@H](C)CO)C[C@@H](C)[C@H](CN(C)CC2CCCCC2)OCCCC[C@@H](C)O3)cc1`, for which the cytotoxicity call was “inactive”.

Turning to `NCCCn1c2c(c3ccccc31)CCCC2`, the cytotoxicity call is “active”.

Regarding `C[C@H]1CN([C@@H](C)CO)C(=O)c2cc(C3=CCCC3)cnc2O[C@@H]1CN(C)S(=O)(=O)c1cn(C)cn1`, the cytotoxicity call was “inactive”.

With `C[C@@H]1CCCCO[C@H](CN(C)Cc2ccc(C(F)(F)F)cc2)[C@@H](C)CN([C@H](C)CO)C(=O)c2cc(NS(=O)(=O)c3cn(C)cn3)ccc2O1`, the cytotoxicity call was “inactive”.

`C[C@H](CO)N1C[C@H](C)[C@@H](CN(C)Cc2ccc(C(=O)O)cc2)Oc2c(NC(=O)Nc3ccc(C(F)(F)F)cc3)cccc2C1=O`: the cytotoxicity call was “inactive”.

As for `CCc1nc2c(C)cc(N3CCN(CC(=O)N4CC(O)C4)CC3)cn2c1N(C)c1nc(-c2ccc(F)cc2)c(C#N)s1`, the cytotoxicity call is “active”.

In the case of `C[C@H](CO)N1C[C@H](C)[C@@H](CN(C)Cc2ccc(Oc3ccccc3)cc2)Oc2ccc(NC(=O)NC3CCCCC3)cc2CC1=O`, the cytotoxicity call was “inactive”.

With `C[C@@H]1CN([C@H](C)CO)C(=O)c2cc(NC(=O)Nc3ccc(C(F)(F)F)cc3)ccc2O[C@@H](C)CCCCO[C@@H]1CN(C)CC1CCCCC1`, the cytotoxicity call is “active”.

As to `COc1ccc(C#Cc2cnc3c(c2)C(=O)N([C@H](C)CO)C[C@H](C)[C@H](CN(C)S(=O)(=O)c2ccc(C#N)cc2)O3)cc1OC`, the cytotoxicity call is “inactive”.

As to `C[C@@H]1CN([C@H](C)CO)C(=O)c2cc(NC(=O)Nc3ccc(F)cc3)ccc2O[C@@H](C)CCCCO[C@@H]1CN(C)S(=O)(=O)c1ccc(Cl)cc1`, the cytotoxicity call was “inactive”.

Regarding `COc1ccc(NC(=O)N(C)C[C@@H]2Oc3ccc(NC(=O)CCCCCC(=O)Nc4ccccc4N)cc3C(=O)N([C@H](C)CO)C[C@H]2C)cc1`, the cytotoxicity call was “inactive”.

In the case of `C=CC[C@H](CC(=O)N[C@@H](CO)Cc1ccccc1)C(=O)N[C@@H](COC(=O)[C@@H](CC=C)Cc1ccc(F)cc1)Cc1ccccc1`, the cytotoxicity call is “inactive”.
